Drawing on ChEMBL document CHEMBL1961873, “Compounds: GSK PKIS; Assays: Nanosyn kinase panel” (2012), this text covers inhibition for 14 compounds.

Assay [1] deals with Sphingosine kinase 1 (Homo sapiens) (UniProt Q9NYA1). Particulars: at 1 µM.
Assay [2] deals with T1, Sphingosine kinase 2 (Homo sapiens) (UniProt Q9NRA0).
T1 sequence (whole entry): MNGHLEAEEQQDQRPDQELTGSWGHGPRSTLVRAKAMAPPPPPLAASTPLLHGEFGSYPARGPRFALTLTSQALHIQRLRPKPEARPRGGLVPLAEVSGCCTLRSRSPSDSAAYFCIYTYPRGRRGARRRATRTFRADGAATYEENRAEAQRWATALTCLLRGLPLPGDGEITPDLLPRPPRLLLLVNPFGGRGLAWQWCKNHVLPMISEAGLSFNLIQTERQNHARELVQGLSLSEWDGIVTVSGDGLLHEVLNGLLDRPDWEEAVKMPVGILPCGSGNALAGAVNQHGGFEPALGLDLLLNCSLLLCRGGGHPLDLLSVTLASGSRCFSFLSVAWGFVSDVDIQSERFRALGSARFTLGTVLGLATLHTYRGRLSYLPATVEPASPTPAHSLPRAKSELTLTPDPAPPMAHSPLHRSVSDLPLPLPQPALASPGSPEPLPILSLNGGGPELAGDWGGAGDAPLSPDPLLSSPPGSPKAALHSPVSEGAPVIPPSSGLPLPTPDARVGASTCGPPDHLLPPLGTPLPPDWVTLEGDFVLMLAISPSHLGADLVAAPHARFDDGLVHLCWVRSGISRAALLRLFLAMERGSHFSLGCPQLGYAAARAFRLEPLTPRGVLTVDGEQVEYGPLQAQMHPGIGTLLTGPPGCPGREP
Particulars: at 0.1 µM.

Assay [3] addresses T1, Sphingosine kinase 2 (Homo sapiens). Particulars: at 1 µM.
Assay [4] has as its target Casein kinase II subunit alpha (Homo sapiens) (UniProt P68400). Particulars: at 0.1 µM.
The target is the same in assay [5]. Particulars: at 1 µM.
The target in assay [6] is T2, Inhibitor of nuclear factor kappa-B kinase subunit alpha (Homo sapiens) (UniProt O15111).
T2 sequence (whole entry): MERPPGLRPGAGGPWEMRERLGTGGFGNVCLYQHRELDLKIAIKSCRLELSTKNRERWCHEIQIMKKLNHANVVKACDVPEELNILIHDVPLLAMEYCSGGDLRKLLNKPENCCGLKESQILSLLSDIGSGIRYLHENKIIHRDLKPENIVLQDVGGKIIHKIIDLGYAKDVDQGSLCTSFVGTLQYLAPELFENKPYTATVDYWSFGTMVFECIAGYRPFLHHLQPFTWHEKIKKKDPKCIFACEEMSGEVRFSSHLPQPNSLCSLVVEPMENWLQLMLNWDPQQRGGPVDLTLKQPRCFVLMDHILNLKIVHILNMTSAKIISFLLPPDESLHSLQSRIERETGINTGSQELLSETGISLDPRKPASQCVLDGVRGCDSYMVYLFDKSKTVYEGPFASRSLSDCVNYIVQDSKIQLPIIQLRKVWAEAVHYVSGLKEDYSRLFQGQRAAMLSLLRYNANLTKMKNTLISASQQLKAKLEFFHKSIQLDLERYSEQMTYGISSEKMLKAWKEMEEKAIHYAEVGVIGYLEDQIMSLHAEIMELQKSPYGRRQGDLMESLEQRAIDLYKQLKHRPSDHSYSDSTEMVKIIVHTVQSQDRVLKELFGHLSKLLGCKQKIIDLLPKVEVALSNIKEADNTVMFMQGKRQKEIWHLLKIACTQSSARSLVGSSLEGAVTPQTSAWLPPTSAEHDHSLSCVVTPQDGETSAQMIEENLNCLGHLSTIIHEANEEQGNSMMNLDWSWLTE
Particulars: at 0.1 µM.

In assay [7] the target is T2, Inhibitor of nuclear factor kappa-B kinase subunit alpha (Homo sapiens). Particulars: at 1 µM.
In assay [8] the target is T3, Inhibitor of nuclear factor kappa-B kinase subunit beta (Homo sapiens) (UniProt O14920).
T3 sequence (whole entry): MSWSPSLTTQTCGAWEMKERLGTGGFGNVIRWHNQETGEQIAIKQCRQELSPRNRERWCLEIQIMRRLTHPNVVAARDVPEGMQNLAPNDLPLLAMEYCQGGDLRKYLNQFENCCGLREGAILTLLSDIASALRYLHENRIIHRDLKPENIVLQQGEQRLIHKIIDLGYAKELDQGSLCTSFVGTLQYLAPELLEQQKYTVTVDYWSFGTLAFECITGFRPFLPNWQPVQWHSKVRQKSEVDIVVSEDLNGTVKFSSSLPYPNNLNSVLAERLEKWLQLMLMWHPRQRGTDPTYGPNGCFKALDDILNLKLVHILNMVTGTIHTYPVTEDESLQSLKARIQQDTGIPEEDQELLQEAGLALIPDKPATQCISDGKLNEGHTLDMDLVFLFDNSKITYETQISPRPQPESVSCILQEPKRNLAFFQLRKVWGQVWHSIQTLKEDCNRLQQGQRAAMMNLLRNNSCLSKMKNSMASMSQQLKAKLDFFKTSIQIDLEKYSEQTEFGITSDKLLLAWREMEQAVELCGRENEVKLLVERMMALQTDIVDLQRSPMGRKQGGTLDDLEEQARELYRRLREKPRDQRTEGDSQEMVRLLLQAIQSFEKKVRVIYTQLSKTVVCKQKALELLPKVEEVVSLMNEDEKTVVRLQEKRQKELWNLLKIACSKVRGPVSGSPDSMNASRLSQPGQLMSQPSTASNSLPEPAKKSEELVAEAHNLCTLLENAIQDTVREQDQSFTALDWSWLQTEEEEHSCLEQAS
The following applies: at 0.1 µM.

Assay [9] concerns the target T3, Inhibitor of nuclear factor kappa-B kinase subunit beta (Homo sapiens). Particulars: at 1 µM.
Assay [10] deals with T4, Inhibitor of nuclear factor kappa-B kinase subunit epsilon (Homo sapiens) (UniProt Q14164).
T4 sequence (whole entry): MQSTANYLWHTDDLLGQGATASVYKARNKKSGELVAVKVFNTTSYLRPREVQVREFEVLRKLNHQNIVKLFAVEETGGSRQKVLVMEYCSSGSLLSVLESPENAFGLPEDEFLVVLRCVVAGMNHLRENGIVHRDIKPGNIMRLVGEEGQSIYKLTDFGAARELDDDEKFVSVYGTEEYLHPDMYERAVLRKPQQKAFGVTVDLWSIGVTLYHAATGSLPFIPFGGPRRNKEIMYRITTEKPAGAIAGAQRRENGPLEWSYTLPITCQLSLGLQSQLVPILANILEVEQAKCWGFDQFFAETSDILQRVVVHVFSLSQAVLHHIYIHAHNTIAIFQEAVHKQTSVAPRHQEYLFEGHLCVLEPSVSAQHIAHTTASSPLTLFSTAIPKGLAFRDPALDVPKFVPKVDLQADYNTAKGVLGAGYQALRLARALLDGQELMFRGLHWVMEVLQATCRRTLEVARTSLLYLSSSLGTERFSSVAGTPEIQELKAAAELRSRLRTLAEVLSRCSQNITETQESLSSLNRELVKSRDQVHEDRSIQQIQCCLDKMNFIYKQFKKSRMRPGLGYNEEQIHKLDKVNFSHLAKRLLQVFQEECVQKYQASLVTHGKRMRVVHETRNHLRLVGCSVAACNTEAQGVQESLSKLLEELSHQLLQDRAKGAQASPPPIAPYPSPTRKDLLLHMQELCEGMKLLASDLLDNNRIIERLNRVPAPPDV
The following applies: at 0.1 µM.

Sequence of Sphingosine kinase 1 (Homo sapiens) (Q9NYA1 whole entry): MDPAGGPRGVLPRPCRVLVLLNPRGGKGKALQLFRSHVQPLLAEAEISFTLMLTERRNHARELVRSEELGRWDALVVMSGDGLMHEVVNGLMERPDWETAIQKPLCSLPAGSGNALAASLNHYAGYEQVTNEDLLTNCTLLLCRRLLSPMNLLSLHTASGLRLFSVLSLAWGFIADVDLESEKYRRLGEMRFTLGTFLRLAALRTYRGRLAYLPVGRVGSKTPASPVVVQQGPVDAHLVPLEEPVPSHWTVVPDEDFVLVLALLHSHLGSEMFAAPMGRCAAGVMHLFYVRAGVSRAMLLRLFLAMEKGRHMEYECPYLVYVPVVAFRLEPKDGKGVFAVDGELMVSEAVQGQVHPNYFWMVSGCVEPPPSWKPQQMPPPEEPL
Sequence of Casein kinase II subunit alpha (Homo sapiens) (P68400 whole entry, looked up): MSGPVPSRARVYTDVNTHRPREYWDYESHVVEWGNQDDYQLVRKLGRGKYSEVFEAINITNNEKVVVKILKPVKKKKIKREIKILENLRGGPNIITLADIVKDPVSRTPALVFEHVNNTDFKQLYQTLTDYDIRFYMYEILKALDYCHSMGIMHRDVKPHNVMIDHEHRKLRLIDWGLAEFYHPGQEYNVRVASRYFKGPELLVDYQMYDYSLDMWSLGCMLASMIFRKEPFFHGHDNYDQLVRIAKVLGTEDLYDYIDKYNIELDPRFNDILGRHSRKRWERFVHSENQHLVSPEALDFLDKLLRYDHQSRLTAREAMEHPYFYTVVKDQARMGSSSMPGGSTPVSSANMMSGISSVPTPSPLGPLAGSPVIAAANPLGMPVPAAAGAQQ

With `Cc1cc(O)cc(C)c1/C=C/c1cncc(C(=O)N(C)C)c1`, the inhibition (usually the drop in the measured response relative to a control, in per cent) in assay [1] was -0.49%; in [2] it was -0.12%; in assay [3], 0.05%; in assay [4], 4.25%; in [5], 5.95%; in [6], 5.21%. Further, the inhibition in assay [7] came to 9.29%; in assay [8] it was 6.05%; in assay [9], 2.23%; in assay [10], 2.77%.
Regarding `CN(c1ccc(NC(=O)Nc2ccc(OC(F)(F)F)cc2)cc1)c1ccnc(Nc2cccc(S(N)(=O)=O)c2)n1`, the inhibition in assay [1] was 0.54%; in assay [2], -0.4%; in [3], 1.23%; in [4], 2.7%; in [5], 1.68%; in assay [6], 8.41%. Also, the inhibition in assay [7] came out at 3.54%; in [8], 3.29%; in [9], 2.85%; in assay [10], 5.07%.
As for `C[C@@H](Oc1cc(-n2cnc3ccc(OCC4CCN(C)CC4)cc32)sc1C(N)=O)c1ccccc1C(F)(F)F`, the inhibition in assay [1] is 1.96%; in assay [2], -2.47%; in assay [3], -0.08%; in assay [4], 6.68%; in assay [5], 7.31%; in [6], -3.27%. In addition, the inhibition in assay [7] was -3.79%; in [8], -5.4%; in [9] it was -3.39%; in assay [10], -3.26%.
Turning to `Cc1ccc(C(=O)NC2CC2)cc1-c1ccc2[nH]ncc2c1`, the inhibition is -1.63% in [1]; -1.1% in assay [2]; 0.65% in assay [3]; -2.79% in assay [4]; -1.68% in assay [5]; 7.28% in assay [6]. For the same compound, the inhibition is -2.31% in assay [7], -3.22% in [8], -2.64% in assay [9] and -3.17% in assay [10].
As to `COc1cc2ncnc(Nc3ccc(C)c(O)c3)c2cc1OC`, the inhibition in [1] was -3.1%; in assay [2], -0.83%; in [3] it was 0.12%; in assay [4], 2.65%; in [5] it was 6.37%; in assay [6], 7.19%. Also, the inhibition in assay [7] came out at 11.6%; in [8] it was 6.42%; in assay [9], 6.01%; in assay [10], 5.22%.
As for `NS(=O)(=O)c1ccc(N/N=C2\C(=O)Nc3ccc(Cl)cc32)cc1`, the inhibition was -4.27% in [1]; 0% in assay [2]; -3.44% in assay [3]; 4.94% in [4]; 14% in [5]; -0.36% in assay [6]. In addition, the inhibition came to 10.7% in assay [7], 4.8% in assay [8], 5.46% in assay [9] and 7.49% in [10].
Turning to `Cc1cc(-c2ccccn2)cc(C)c1/C=C/c1cncc(-c2nn[nH]n2)c1`, the inhibition in assay [1] was determined as 0.83%; in [2], 0%; in [3], 0%; in [4], 7.89%; in [5] it was 6.35%; in assay [6], 5.76%. For the same compound, the inhibition in [7] is 7.54%; in assay [8], 4.37%; in assay [9], 6.71%; in assay [10], 7.41%.
For the compound `NS(=O)(=O)c1ccc(Nc2cc(-c3cccc(O)c3)n[nH]2)cc1`, the inhibition was -2.64% in assay [1]; 0.05% in [2]; -0.8% in assay [3]; 2.68% in assay [4]; 3.26% in assay [5]; 2.32% in assay [6]. In addition, the inhibition in [7] is 2.31%; in assay [8] it was 4.33%; in [9], 5.24%; in [10] it was 6.1%.
As for `Cc1ccc(Nc2ccnc(Nc3cccc(C(N)=O)c3)n2)cc1O`, the inhibition was -3.44% in assay [1]; 0.84% in assay [2]; 0.08% in [3]; 4.12% in [4]; 10.5% in assay [5]; 4.77% in [6]. For the same compound, the inhibition is 9.75% in [7], 7.9% in [8], 26.8% in [9] and 11.4% in assay [10].
On to `COc1cccc(-n2ncc3c(N/N=C/c4ccc(C)cc4)ncnc32)c1`, for which the inhibition was 1.5% in assay [1]; 0.29% in assay [2]; -0.22% in assay [3]; -0.43% in assay [4]; 23.1% in assay [5]; 12% in assay [6]. In addition, the inhibition is 9.99% in [7], 6.84% in [8], 9.36% in [9] and 5.66% in assay [10].
As to `Nc1nccc(C#Cc2cncnc2Nc2ccc(OCc3cccc(F)c3)c(Cl)c2)n1`, the inhibition in assay [1] is -0.71%; in assay [2], 0.13%; in [3], -9.13%; in assay [4], 1.6%; in [5] it was 2.69%; in assay [6], 7.39%. Moreover, the inhibition in [7] is 2.46%; in assay [8], 2.27%; in assay [9] it was -0.17%; in assay [10], 4.71%.
Take `CCn1c(-c2nonc2N)nc2ccc(F)cc21`: the inhibition was 0.48% in [1]; 3.46% in assay [2]; -5.33% in [3]; 4.71% in assay [4]; 8.79% in assay [5]; 4% in assay [6]. The inhibition in [7] came out at 6.96%; in [8], 7.24%; in assay [9], 8.68%; in assay [10] it was 8.59%.
Take `CS(=O)(=O)CCNCc1nc(-c2ccc3ncnc(Nc4ccc(OCc5cccc(C(F)(F)F)c5)cc4)c3c2)cs1`: the inhibition was 1.3% in assay [1]; 0.09% in assay [2]; -0.46% in assay [3]; -0.05% in assay [4]; 1.3% in [5]; -2.52% in assay [6]. Besides, the inhibition is -0.52% in assay [7], 3.26% in [8], 1.84% in assay [9] and -0.33% in assay [10].
Take `CN(C)C(=O)O[C@H]1CN[C@H](C#Cc2cc3ncnc(Nc4ccc(OCc5cccc(F)c5)c(Cl)c4)c3s2)C1`: the inhibition was -2.15% in assay [1]; -0.26% in assay [2]; 0.69% in assay [3]; 0.63% in assay [4]; 0.63% in assay [5]; 1.66% in assay [6]. The inhibition is 2.62% in assay [7], 3.17% in assay [8], -7.42% in assay [9] and 1.55% in [10].
